# Inconclusive results are not listed. Activity calls are given as the source filed them. The calls were made as follows, unless noted: active = hit-call score of the fitted dose curve at least 0.9, where 1 is the maximum; inactive = score below 0.9.
# Tests used:
# [1] = molecular target: Paired box protein Pax-6 (Homo sapiens) (UniProt P26367); assay: ATG_Pax6_CIS: Attagene CIS-FACTORIAL HepG2 Assay for human Paired Box 6 (PAX6) (AID 2282956); settings: HepG2 CIS-FACTORIAL PAX6 reporter transcription, RNA readout; actives raise or lower the signal
# Chain of Paired box protein Pax-6 (Homo sapiens) (P26367 whole entry, looked up): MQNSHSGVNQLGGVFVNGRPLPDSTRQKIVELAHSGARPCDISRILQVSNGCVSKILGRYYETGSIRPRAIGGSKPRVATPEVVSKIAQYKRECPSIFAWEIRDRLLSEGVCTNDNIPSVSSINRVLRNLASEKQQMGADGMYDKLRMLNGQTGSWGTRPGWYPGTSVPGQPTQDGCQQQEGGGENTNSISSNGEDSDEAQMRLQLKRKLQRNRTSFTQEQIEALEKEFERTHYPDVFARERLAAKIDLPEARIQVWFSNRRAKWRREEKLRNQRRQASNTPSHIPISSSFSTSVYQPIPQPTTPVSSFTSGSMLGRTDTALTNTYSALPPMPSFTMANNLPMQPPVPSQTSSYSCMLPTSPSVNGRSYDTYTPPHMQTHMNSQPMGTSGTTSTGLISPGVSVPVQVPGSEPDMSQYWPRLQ
# Summary of the method: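 HepG2 cells transiently transfected with cis-promoter-driven multiplexed reporter units sensing endogenous transcription factor activity; 24 h chemical exposure. Reporter mRNA quantified by RT-PCR, 6-FAM labelling, HpaI digestion and capillary electrophoresis; bidirectional fit versus DMSO baseline.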
# [2] = ATG_PXRE_CIS: Attagene CIS-FACTORIAL HepG2 Assay for human Pregnane X Receptor Element (PXRE) (AID 2282957); settings: HepG2 Attagene CIS-FACTORIAL PXRE reporter, mRNA; actives raise or lower the signal
# Summary of the method: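 Transiently transfected HepG2 cells were dosed and incubated for 24 h. RNA was then isolated, DNase-treated, reverse-transcribed and reporter sequences amplified. Labeled, HpaI-digested fragments were quantified by capillary electrophoresis against DMSO.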
# [3] = ATG_RORE_CIS: Attagene CIS-FACTORIAL HepG2 Assay for human RAR-related Orphan Receptor Element (RORE) (AID 2282959); settings: HepG2 Attagene cis-factorial RORE reporter, mRNA; actives raise or lower the signal
# Summary of the method: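 Transiently transfected HepG2 reporter cells were treated 24 h. Reporter transcripts were detected by RT-PCR and capillary electrophoresis, with bidirectional fitting against DMSO.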
# [4] = ATG_Sox_CIS: Attagene CIS-FACTORIAL HepG2 Assay for human SRY-box transcription factor (SOX) (AID 2282960); settings: HepG2 Attagene cis-factorial SOX reporter, mRNA; actives raise or lower the signal
# Summary of the method: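 Gain- or loss-of-signal endpoint, fitted bidirectionally with DMSO as negative control. Based on reporter mRNA from transfected HepG2 cells harvested 24 h post-treatment and quantified via RT-PCR and capillary electrophoresis.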
# [5] = ATG_SREBP_CIS: Attagene CIS-FACTORIAL HepG2 Assay for human Sterol Regulatory Element Binding (SREBP) (AID 2282962); settings: HepG2 Attagene cis-factorial SREBP reporter, mRNA; actives raise or lower the signal
# Summary of the method: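 HepG2 cells transiently transfected with multiplexed cis-promoter reporter units sensing endogenous transcription factors; reporter mRNA measured 24 h after dosing by RT-PCR, 6-FAM labeling, HpaI digestion and capillary electrophoresis. Bidirectional fit versus DMSO.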
# [6] = molecular target: Signal transducer and activator of transcription 3 (Homo sapiens) (UniProt P40763); assay: ATG_STAT3_CIS: Attagene CIS-FACTORIAL HepG2 Assay for human Signal Transducer and Activator of Transcription 3 (STAT3) (AID 2282963); settings: HepG2, Attagene cis-factorial STAT3 reporter transcription; actives raise or lower the signal
# Chain of Signal transducer and activator of transcription 3 (Homo sapiens) (P40763 whole entry, looked up): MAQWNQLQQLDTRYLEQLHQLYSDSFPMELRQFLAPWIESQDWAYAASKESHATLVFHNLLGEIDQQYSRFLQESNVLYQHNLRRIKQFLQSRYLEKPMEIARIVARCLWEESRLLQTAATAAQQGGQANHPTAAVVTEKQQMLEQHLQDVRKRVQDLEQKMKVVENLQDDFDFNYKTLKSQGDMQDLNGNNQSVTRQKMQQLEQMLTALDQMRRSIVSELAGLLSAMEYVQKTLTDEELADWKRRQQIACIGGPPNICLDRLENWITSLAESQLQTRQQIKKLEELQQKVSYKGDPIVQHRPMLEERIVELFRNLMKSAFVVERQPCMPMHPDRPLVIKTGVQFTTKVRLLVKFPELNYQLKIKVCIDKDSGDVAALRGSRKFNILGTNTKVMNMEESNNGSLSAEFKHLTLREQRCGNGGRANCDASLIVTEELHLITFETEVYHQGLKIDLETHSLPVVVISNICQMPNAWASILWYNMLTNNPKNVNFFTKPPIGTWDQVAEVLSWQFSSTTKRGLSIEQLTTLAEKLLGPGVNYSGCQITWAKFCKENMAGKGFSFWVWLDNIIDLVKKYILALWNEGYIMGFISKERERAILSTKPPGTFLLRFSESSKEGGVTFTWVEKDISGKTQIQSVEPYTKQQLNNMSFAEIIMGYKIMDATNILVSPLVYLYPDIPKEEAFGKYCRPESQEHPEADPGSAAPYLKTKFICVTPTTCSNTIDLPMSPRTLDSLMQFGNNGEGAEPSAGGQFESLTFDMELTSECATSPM
# Summary of the method: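 After a 24 h compound incubation, total RNA from MRTU-transfected HepG2 cells was converted to cDNA and reporter sequences PCR-amplified, labelled and profiled by capillary electrophoresis. Gain and loss of signal were referenced to DMSO.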
# [7] = ATG_TA_CIS: Attagene CIS-FACTORIAL HepG2 Assay for human TA Basal Promoter (AID 2282964); settings: HepG2 Attagene CIS-factorial TA basal promoter reporter; actives raise or lower the signal
# Summary of the method: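 HepG2 cells transiently transfected with multiple reporter units under cis promoter elements, reporting endogenous transcription factor activity; this endpoint tracks the TA basal promoter as background control. Reporter mRNA after 24 h dosing measured by RT-PCR/capillary electrophoresis; bidirectional fits versus DMSO.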
# [8] = ATG_TCF_b_cat_CIS: Attagene CIS-FACTORIAL HepG2 Assay for human T-Cell-Factor with beta-catenin (TCF/b-cat) (AID 2282965); settings: HepG2 TCF/beta-catenin cis-reporter transcription, actives raise or lower the signal
# Summary of the method: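 Endogenous transcription factor activity is captured through cis-promoter reporter constructs transiently introduced into human HepG2 liver cells. Induced reporter mRNA is measured after 24 h and fitted bidirectionally relative to DMSO.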
# [9] = ATG_TAL_CIS: Attagene CIS-FACTORIAL HepG2 Assay for human TAL Basal Promoter (AID 2282966); settings: HepG2 Attagene cis-factorial TAL promoter reporter; actives raise or lower the signal;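 also: background control endpoint measuring basal TAL promoter reporter mRNA not a specific factor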
# Summary of the method: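 Readout: reporter mRNA, fluorescence by CE. System: HepG2, transient multi-reporter transfection, endogenous TF activity. Exposure: 24 h. Analysis: bidirectional, DMSO-normalized; background control.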
# [10] = ATG_TGFb_CIS: Attagene CIS-FACTORIAL HepG2 Assay for human Transforming Growth Factor (TGF) (AID 2282967); settings: HepG2 Attagene CIS TGFb reporter, mRNA transcription; actives raise or lower the signal
# Summary of the method: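 HepG2 cells transiently transfected with cis-promoter-driven multiple reporter units measure endogenous TF activity; reporter mRNA quantified at 24 h by RT-PCR, FAM labeling, HpaI digestion and capillary electrophoresis. Bidirectional fit vs DMSO.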
# [11] = ATG_VDRE_CIS: Attagene CIS-FACTORIAL HepG2 Assay for human Vitamin D Receptor Element (VDRE) (AID 2282968); settings: HepG2 VDRE cis-reporter transcription, actives raise or lower the signal
# Summary of the method: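 In transiently transfected HepG2 liver cells, gain or loss of reporter mRNA after 24 h exposure is scored relative to DMSO, using fluorescence detection by capillary electrophoresis of RT-PCR products.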
# [12] = molecular target: X-box-binding protein 1 (Homo sapiens) (UniProt P17861); assay: ATG_Xbp1_CIS: Attagene CIS-FACTORIAL HepG2 Assay for human X-box Binding Protein 1 (XBP1) (AID 2282972); settings: HepG2 XBP1 cis-element reporter, Attagene multiplex; actives raise or lower the signal
# Chain of X-box-binding protein 1 (Homo sapiens) (P17861 whole entry, looked up): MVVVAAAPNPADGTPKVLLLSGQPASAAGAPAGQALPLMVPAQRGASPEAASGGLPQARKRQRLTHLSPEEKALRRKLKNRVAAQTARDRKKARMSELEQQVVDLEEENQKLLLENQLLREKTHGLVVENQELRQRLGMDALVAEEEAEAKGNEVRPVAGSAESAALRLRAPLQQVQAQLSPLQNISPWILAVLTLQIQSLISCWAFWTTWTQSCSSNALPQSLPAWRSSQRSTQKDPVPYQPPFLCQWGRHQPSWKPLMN
# Summary of the method: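 HepG2 cells transiently transfected with multiple cis-element reporter units report endogenous TF activity; 24 h exposure, then reporter mRNA measured by RT-PCR, 6-FAM labelling, HpaI digestion and capillary electrophoresis. Bidirectional fitting versus DMSO.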
# [13] = ATG_M_19_TRANS: Attagene TRANS-FACTORIAL HepG2 Assay for M19 Transcription Factor (Internal Marker) (AID 2282974; active = hit-call score of the fitted dose curve at least 0.9, where 1 is the maximum); settings: HepG2 Attagene TRANS-FACTORIAL M19 internal marker reporter
# Summary of the method: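 Using RT-PCR and capillary electrophoresis, reporter mRNA from transiently transfected human HepG2 cells was quantified following 24 h exposure; activity was fitted in the positive direction against DMSO.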
# [14] = molecular target: Estrogen receptor (Homo sapiens) (UniProt P03372); assay: ATG_ERa_TRANS: Attagene TRANS-FACTORIAL HepG2 Assay for human Estrogen Receptor alpha (ERa) (AID 2282970; active = hit-call score of the fitted dose curve at least 0.9, where 1 is the maximum); settings: HepG2 Attagene TRANS ERa GAL4 reporter, mRNA
# Chain of Estrogen receptor (Homo sapiens) (P03372 whole entry, looked up, the tested form may be a part): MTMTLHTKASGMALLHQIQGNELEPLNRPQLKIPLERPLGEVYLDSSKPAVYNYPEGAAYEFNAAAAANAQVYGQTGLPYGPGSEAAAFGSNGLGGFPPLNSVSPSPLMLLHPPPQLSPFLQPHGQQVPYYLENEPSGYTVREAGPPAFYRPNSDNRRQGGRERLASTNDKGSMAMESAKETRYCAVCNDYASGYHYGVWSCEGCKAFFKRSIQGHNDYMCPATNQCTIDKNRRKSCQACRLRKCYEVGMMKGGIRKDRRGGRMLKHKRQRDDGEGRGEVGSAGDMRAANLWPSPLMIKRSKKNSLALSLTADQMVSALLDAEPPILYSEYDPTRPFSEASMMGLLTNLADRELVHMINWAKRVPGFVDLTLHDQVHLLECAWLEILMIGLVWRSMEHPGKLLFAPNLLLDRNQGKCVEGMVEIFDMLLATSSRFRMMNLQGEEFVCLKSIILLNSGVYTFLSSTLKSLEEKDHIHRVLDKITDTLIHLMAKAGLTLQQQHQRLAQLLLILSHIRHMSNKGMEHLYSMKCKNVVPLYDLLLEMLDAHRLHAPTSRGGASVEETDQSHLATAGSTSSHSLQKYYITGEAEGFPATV
# Summary of the method: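 Transactivation via ERa-Gal4 chimera in HepG2; 24 hour incubation; reporter mRNA detected by fluorescence RT-PCR and capillary electrophoresis.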
# [15] = molecular target: Steroid hormone receptor ERR1 (Homo sapiens) (UniProt P11474); assay: ATG_ERRa_TRANS: Attagene TRANS-FACTORIAL HepG2 Assay for human Estrogen-Related Receptor alpha (ERRa) (AID 2282971; active = hit-call score of the fitted dose curve at least 0.9, where 1 is the maximum); settings: HepG2 Attagene TRANS reporter, ERRa transactivation
# Chain of Steroid hormone receptor ERR1 (Homo sapiens) (P11474 whole entry, looked up, the tested form may be a part): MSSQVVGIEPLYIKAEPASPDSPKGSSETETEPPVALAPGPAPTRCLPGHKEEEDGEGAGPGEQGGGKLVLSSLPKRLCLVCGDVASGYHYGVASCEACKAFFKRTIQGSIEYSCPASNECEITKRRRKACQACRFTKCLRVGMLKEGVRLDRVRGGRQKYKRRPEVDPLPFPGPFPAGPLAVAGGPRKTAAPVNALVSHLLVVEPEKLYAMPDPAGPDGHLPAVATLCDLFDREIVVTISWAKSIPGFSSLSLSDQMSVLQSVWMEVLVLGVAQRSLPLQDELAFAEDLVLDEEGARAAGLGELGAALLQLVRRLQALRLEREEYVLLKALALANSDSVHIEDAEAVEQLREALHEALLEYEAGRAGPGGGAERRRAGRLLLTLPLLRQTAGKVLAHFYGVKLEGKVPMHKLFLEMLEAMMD
# Summary of the method: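 HepG2 cells were transiently transfected with multiple GAL4-UAS reporter units, then dosed with compound for 24 h. Total RNA was reverse-transcribed, reporter cDNA PCR-amplified and fluorescently labelled, and fragments resolved by capillary electrophoresis; induction was compared with DMSO.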
# [16] = molecular target: Transcription factor Sp1 (Homo sapiens) (UniProt P08047); assay: ATG_Sp1_CIS: Attagene CIS-FACTORIAL HepG2 Assay for human Specificity Protein 1 (Sp1) (AID 2282961); settings: HepG2 Sp1 cis-reporter transcription, actives raise or lower the signal
# Chain of Transcription factor Sp1 (Homo sapiens) (P08047 whole entry, looked up, the tested form may be a part): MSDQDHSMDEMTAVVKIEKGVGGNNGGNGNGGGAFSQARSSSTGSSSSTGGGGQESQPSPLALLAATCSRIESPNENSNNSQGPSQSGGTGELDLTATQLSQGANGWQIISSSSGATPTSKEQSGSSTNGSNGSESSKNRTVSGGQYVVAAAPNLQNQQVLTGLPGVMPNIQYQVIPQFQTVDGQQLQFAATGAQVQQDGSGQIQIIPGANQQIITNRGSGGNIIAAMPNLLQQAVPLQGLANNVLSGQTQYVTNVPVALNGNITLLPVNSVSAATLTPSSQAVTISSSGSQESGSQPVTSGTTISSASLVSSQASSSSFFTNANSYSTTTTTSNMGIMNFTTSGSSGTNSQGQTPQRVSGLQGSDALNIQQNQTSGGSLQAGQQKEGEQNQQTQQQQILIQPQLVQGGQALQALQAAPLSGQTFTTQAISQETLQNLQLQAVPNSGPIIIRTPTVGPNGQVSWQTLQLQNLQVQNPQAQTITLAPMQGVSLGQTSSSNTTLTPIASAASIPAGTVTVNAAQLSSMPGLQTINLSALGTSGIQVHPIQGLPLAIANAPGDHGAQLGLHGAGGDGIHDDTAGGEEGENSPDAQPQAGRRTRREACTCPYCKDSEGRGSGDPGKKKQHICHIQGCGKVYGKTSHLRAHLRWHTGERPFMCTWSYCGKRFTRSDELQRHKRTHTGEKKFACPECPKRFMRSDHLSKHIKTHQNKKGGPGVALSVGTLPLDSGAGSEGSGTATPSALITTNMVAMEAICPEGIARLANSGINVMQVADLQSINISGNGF
# Summary of the method: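 Endpoint reflects endogenous Sp1 transcriptional activity, not an exogenous fusion protein: HepG2 cells with transfected cis-regulated reporters, 24 h dosing, RT-PCR/capillary electrophoresis mRNA read-out, DMSO-normalised bidirectional fit.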
# [17] = molecular target: Nuclear receptor subfamily 1 group I member 3 (Homo sapiens) (UniProt Q14994); assay: ATG_CAR_TRANS: Attagene TRANS-FACTORIAL HepG2 Assay for human Constitutive Androstane Receptor (CAR) (AID 2282969; active = hit-call score of the fitted dose curve at least 0.9, where 1 is the maximum;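 also: activators raise reporter mRNA above DMSO so AC50 marks induction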); settings: HepG2 Attagene TRANS-FACTORIAL CAR reporter
# Chain of Nuclear receptor subfamily 1 group I member 3 (Homo sapiens) (Q14994 whole entry, looked up, the tested form may be a part): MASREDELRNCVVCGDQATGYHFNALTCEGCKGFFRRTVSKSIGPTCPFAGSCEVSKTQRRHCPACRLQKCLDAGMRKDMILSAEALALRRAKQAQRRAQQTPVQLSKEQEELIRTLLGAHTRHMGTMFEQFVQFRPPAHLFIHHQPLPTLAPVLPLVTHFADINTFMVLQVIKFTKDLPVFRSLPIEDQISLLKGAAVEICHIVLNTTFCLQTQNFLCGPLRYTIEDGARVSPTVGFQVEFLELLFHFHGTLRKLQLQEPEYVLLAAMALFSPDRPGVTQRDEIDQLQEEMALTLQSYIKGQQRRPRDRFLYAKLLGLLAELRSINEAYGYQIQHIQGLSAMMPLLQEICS
# Summary of the method: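 Readout is reporter mRNA induction, quantified by fluorescent primer extension and capillary electrophoresis after RT-PCR. Cells were HepG2 transiently carrying chimeric NR-Gal4 constructs with GAL4-UAS reporters, treated for 24 h; activity scored upward from DMSO.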
# [18] = molecular target: Estrogen-related receptor gamma (Homo sapiens) (UniProt P62508); assay: ATG_ERRg_TRANS: Attagene TRANS-FACTORIAL HepG2 Assay for human Estrogen-Related Receptor gamma (ERRg) (AID 2282977; active = hit-call score of the fitted dose curve at least 0.9, where 1 is the maximum;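 also: hits increase reporter signal over DMSO so potencies reflect activators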); settings: HepG2 Attagene TRANS reporter, ERRg transactivation
# Chain of Estrogen-related receptor gamma (Homo sapiens) (P62508 whole entry, looked up, the tested form may be a part): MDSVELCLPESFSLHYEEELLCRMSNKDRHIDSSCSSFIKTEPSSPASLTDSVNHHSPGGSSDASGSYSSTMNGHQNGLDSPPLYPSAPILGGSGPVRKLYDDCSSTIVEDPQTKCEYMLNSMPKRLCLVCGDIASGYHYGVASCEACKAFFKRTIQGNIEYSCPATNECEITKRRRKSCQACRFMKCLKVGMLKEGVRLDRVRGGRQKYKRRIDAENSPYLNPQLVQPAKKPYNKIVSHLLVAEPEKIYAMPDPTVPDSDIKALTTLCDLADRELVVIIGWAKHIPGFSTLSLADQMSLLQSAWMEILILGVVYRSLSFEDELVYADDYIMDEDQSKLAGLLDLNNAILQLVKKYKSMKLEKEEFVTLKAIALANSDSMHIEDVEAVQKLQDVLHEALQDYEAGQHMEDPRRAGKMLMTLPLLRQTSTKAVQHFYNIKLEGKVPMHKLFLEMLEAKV
# Summary of the method: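 HepG2 cells transiently transfected with multiplexed GAL4-UAS reporter units and chimeric NR-Gal4 constructs were exposed to test chemicals for 24 h. Reporter mRNA was measured by RT-PCR, 6-FAM primer extension, HpaI digestion and capillary electrophoresis; gain-of-signal versus DMSO.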
# [19] = ATG_GAL4_TRANS: Attagene TRANS-FACTORIAL HepG2 Assay for GAL4 (Internal Marker) (AID 2282976; active = hit-call score of the fitted dose curve at least 0.9, where 1 is the maximum); settings: HepG2 Attagene TRANS GAL4 internal marker reporter
# Summary of the method: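 Fluorescence from capillary electrophoresis of labelled RT-PCR products quantifies reporter mRNA induction after 24 h dosing of HepG2 cells carrying transfected GAL4-UAS reporter transcription units. Vehicle DMSO serves as baseline.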
smiles,measurement,setting,value
CCOC(=O)[C@H](C)O,outcome,[1],inactive
same,AC50,[2],27.2 µM (active)
same,outcome,[3],inactive
same,outcome,[4],inactive
same,outcome,[5],inactive
same,outcome,[6],inactive
same,outcome,[7],inactive
same,outcome,[8],inactive
same,outcome,[9],inactive
same,outcome,[10],inactive
same,outcome,[11],inactive
same,outcome,[12],inactive
same,outcome,[13],inactive
Cc1cc(=O)n(-c2ccccc2)n1C,outcome,[1],inactive
same,outcome,[2],inactive
same,outcome,[4],inactive
same,outcome,[5],inactive
same,outcome,[6],inactive
same,outcome,[7],inactive
same,outcome,[8],inactive
same,outcome,[9],inactive
same,outcome,[10],inactive
same,outcome,[11],inactive
same,outcome,[14],inactive
same,outcome,[15],inactive
same,outcome,[12],inactive
same,outcome,[13],inactive
c1cc(N(CC2CO2)CC2CO2)ccc1OCC1CO1 (stereo not given),AC50,[1],46.4 µM (active)
same,outcome,[2],inactive
same,AC50,[3],80.6 µM (active)
same,AC50,[16],56.9 µM (active)
same,AC50,[5],68.3 µM (active)
same,outcome,[6],inactive
same,outcome,[7],inactive
same,AC50,[8],12.6 µM (active)
same,outcome,[9],inactive
same,AC50,[11],36.8 µM (active)
same,outcome,[17],inactive
same,AC50,[12],12.9 µM (active)
same,outcome,[13],inactive
same,outcome,[18],inactive
C=CC(=O)OCCC(=O)O,outcome,[1],inactive
same,outcome,[2],inactive
same,outcome,[4],inactive
same,outcome,[16],inactive
same,outcome,[5],inactive
same,outcome,[6],inactive
same,outcome,[8],inactive
same,outcome,[9],inactive
same,outcome,[10],inactive
same,outcome,[11],inactive
same,outcome,[17],inactive
same,outcome,[15],inactive
same,outcome,[12],inactive
same,outcome,[19],inactive
same,outcome,[18],inactive
Cc1ccc(N/N=c2\c(=O)cc/c(=N/Nc3ccc(S(=O)(=O)O)cc3)c2=O)c(C)c1,outcome,[1],inactive
same,AC50,[2],42.6 µM (active)
same,outcome,[3],inactive
same,outcome,[16],inactive
same,outcome,[5],inactive
same,outcome,[6],inactive
same,outcome,[7],inactive
same,outcome,[8],inactive
same,outcome,[9],inactive
same,outcome,[10],inactive
same,outcome,[17],inactive
same,AC50,[14],100 µM (active)
same,outcome,[15],inactive
same,outcome,[12],inactive
same,outcome,[18],inactive
O=C1CCCC1,outcome,[1],inactive
same,AC50,[2],62.7 µM (active)
same,outcome,[4],inactive
same,outcome,[16],inactive
same,outcome,[5],inactive
same,outcome,[6],inactive
same,outcome,[7],inactive
same,outcome,[9],inactive
same,outcome,[10],inactive
same,outcome,[11],inactive
same,outcome,[15],inactive
same,outcome,[12],inactive
same,outcome,[13],inactive
same,outcome,[18],inactive
